Paper PMC4336329 (PLoS ONE, 2015)
Hit rate of the full screen: of about 310,000 compounds, about 14,000 (4.5%) showed an effect of 50% or more. Effects have a minus sign here. Many of the other results were omitted from the sample, so strong results are more common in it than they were.

Target: human ether-à-go-go-related gene (hERG) potassium channel (human, UniProt Q12809)
Test: primary screen, population patch clamp on CHO cells stably expressing hERG; higher = less effect of the substance
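Further: peak tail current of the secondary pulse compared with the same well before compound.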

Sequence of human ether-à-go-go-related gene (hERG) potassium channel (Q12809 whole entry, looked up): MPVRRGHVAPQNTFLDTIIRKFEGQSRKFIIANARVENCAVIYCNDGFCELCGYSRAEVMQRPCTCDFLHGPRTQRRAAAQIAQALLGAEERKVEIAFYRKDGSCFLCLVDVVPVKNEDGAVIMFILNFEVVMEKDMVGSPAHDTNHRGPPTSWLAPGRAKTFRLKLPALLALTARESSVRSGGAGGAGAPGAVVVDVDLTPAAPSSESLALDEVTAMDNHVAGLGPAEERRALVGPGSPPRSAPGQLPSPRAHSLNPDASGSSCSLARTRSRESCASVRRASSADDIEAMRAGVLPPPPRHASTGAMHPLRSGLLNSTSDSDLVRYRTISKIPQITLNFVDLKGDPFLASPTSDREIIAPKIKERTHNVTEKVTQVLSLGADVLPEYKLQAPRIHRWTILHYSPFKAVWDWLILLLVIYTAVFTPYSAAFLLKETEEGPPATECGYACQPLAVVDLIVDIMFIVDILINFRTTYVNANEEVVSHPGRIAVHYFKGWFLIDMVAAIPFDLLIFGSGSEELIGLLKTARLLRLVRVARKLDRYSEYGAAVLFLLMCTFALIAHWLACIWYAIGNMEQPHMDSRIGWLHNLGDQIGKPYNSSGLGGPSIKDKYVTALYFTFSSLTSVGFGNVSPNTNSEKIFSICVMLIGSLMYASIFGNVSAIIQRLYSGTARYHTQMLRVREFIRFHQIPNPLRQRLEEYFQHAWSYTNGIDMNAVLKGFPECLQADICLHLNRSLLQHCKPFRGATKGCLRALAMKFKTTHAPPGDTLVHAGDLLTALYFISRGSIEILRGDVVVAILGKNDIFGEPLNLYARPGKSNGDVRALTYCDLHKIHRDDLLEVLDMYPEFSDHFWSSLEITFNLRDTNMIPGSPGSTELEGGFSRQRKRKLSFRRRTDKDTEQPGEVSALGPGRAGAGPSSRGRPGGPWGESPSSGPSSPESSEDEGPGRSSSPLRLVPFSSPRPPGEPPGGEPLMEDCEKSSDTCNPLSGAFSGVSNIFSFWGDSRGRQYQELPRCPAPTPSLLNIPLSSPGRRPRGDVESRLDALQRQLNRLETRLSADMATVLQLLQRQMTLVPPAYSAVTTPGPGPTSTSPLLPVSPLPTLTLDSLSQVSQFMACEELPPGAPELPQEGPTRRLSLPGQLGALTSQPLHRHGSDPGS

Compound | hERG current change (%, negative = inhibition) at 10uM
CCOC(=O)C1CCCN(C2=NC(=O)/C(=C/c3ccc(OC)c(OC)c3)S2)C1 (stereo not drawn) | -22.8%
O=C(COC(=O)Cc1ccsc1)NCc1ccc(Cl)cc1 | 10.6%
O=C(CN1CCN(c2cccc(Cl)n2)CC1)N1CC(O)CO1 (stereo not drawn) | 19.6%
COc1ccc(CCNC(=O)c2cccc3ccccc23)cc1OC | 7.77%
CCOC(=O)C1CCCN(C(=O)c2ccc(Cn3c(=S)[nH]c4cc(C(=O)OC)ccc4c3=O)cc2)C1 (stereo not drawn) | 10.6%
N#Cc1c(SCC(=O)Nc2nc3ccccc3s2)sc2c(O)cc(=O)[nH]c12 | 20.7%
CC1(c2ccccc2)NC(=O)N(CC(=O)NNC(=O)c2ccccc2)C1=O (stereo not drawn) | 21.3%
Cc1cc(NCc2ccccn2)nc2ccccc12 | -15.4%
CN(C)C(C)(C)C#CCCCCC#CC(C)(C)N(C)C | 16.5%
CCOC(=O)c1c(-c2ccccc2)csc1NC(=O)c1ccc(S(=O)(=O)N2CCOCC2)cc1 | 9.29%
CCc1cc(C(=O)N(C)CC(=O)Nc2c(Cl)cccc2Cl)sc1C | -2.89%
O=C(/C=C/c1ccccc1Cl)N(Cc1cccs1)C1CCS(=O)(=O)C1 (stereo not drawn) | -31.5%
CCC(C)C(NC(=O)c1ccccc1NC(=O)c1ccc(OC)cc1)C(=O)NCCCn1ccnc1 (stereo not drawn) | -1.96%
CCn1ccnc1CN1CCC(CO)(CCOc2ccccc2)CC1 | -8.02%
O=C(CN1C(=O)NC2(CCCCC2)C1=O)N1CCN(S(=O)(=O)c2ccc(F)cc2)CC1 | 4.02%
COc1ccc(C(=O)CCC(=O)N2CCN(c3ccc([N+](=O)[O-])cc3)CC2)cc1 | -63.8%
NC(=O)COC(=O)c1c2c(nc3ccccc13)CCCC2 | -53.3%
CC1(C)CC(=O)C(=Cc2cn(-c3ccccc3)nc2-c2ccccc2)C(=O)C1 | -24.1%
COc1ccccc1NC(=O)c1ccc(N2CC3CC(C2)c2cccc(=O)n2C3)c(NC(=O)c2cccnc2)c1 (stereo not drawn) | 6.33%
CCCCNS(=O)(=O)c1ccc2nc(-c3cccs3)cc(C(=O)NCC(OC)OC)c2c1 | 9.85%
CC(C)C1N=C2c3ccccc3N=C(SCc3cc(=O)n4cc(Cl)ccc4n3)N2C1=O (stereo not drawn) | -67%
CC(NC(=O)c1ccc(Cl)cc1)c1nnc(SCC(=O)NC2=NCCS2)n1C (stereo not drawn) | 22.3%
COc1ccc(CN2CCN(CCC(C)C)C(CCO)C2)cc1Cn1cccn1 (stereo not drawn) | -48.1%
CNC(=O)C(C)Sc1ccc(S(=O)(=O)N2CCOCC2)cn1 (stereo not drawn) | -0.356%
CC(=O)Nc1ccc(NC(=O)COc2ccc3c(c2)CCC3)cc1 | 24.5%
COC(=O)CN1C(c2cccc(Cl)c2)=Nc2ccc(Cl)cc2C1c1ccccc1 (stereo not drawn) | 1.61%
O=C(Oc1cccc(C(=S)N2CCOCC2)c1)c1ccc([N+](=O)[O-])cc1[N+](=O)[O-] | -14.4%

Compound | hERG current change (%, negative = inhibition) at 10uM
Cc1ccc2c(c1)C1CN(C)CCC1N2C(=O)Nc1cccc(Cl)c1 (stereo not drawn) | -51.1%
CCCOc1ccc(CN(CCO)CCO)cc1[N+](=O)[O-].Cl | -54.2%
CC(=O)Nc1ccc(S(=O)(=O)NCCC(=O)OCc2ccc([N+](=O)[O-])cc2)cc1 | -57.4%
COc1ccc(C)cc1NC(=O)CCN1CCN(c2ccccc2F)CC1.Cl | -19.9%
CCCCCNC(=O)Cc1ccc(S(=O)(=O)N2CCOCC2)s1 | -5.94%
COC(=O)c1ccc(Sc2ccccc2NS(=O)(=O)c2ccc(OC)cc2)nc1 | 9.67%
CC(C)(Oc1ccc(Cl)cc1)C(=O)NC1CC1 | 1.41%
CCN1C(=S)N[C@@H](c2cccs2)C(C(=O)OC)=C1C | 4.42%
CCc1cccc(CC)c1NC(=O)COc1ccccc1C(=O)c1cc(C#N)c(=O)n(C2CCCCC2)c1 | 14.4%
N#CC(C#N)=CN=c1ccn(Cc2ccc(Cl)cc2Cl)cc1 | 7.39%
C=CCN1C(=O)NC(=O)C(CCc2ccncc2)(CCc2ccncc2)C1=O | -41.8%
Fc1ccccc1NC(=S)N(CCN1CCCCC1)Cc1ccco1 | -51.2%
CCc1ccccc1NC(=O)CN1CCN(C(=O)CN2C(=O)NC3(CCCC3)C2=O)CC1 | 7.54%
CCc1cccc(C)c1NC(=O)COC(=O)Cc1ccsc1 | 10.4%
COc1ccc2c(c1)CCc1c(C(=O)NCCCn3ccnc3)noc1-2 | -50.2%
COc1ccc2c(c1)c(C(=O)CN1CCN(Cc3ccccc3)CC1)c(C)n2C | -29.8%
COc1ccc(OC)c(NC(=O)c2nc(-c3ccccc3)oc2C)c1 | -6.31%
CCOc1ccc(C2(C#N)CC[N+](C)(C)CC2)cc1.[Br-] | 2.83%
O=C(CCC1CCCCC1)NCCN1C2=NC[C@@H](Cc3ccccc3)N2C[C@H]1Cc1ccc(O)cc1 | -69.3%
COc1ccc([N+](=O)[O-])cc1CSc1ccccn1 | 1.85%
CCOCCCNC(=S)Nc1ccc2nc(N3CCN(CC)CC3)cc(C)c2c1 | 4.36%
Cc1ccc(Sc2ccc([N+](=O)[O-])cc2[N+](=O)[O-])nc1 | -19.1%
C/C(Cn1nnc2ccccc21)=N\OC(=O)c1cc(F)c(F)cc1Cl | -80.5%
Cc1ccc2cc3cc(C(=O)NCCCN4CCCC4=O)oc3nc2c1 | 2.4%
CC1=NN(C(=O)Cc2ccc(C)cc2)C(O)(c2cccnc2)C1 (stereo not drawn) | 10.1%
Cc1cc(Cl)c(OCCOCCN2CCC(C)CC2)c(Br)c1.O=C(O)C(=O)O | -57.6%
Oc1cccnc1Sc1cccc(C(F)(F)F)c1 | 18.6%
